Data taken from the supplement of paper PMC10849652.
The full data set covers some 7,900 targets. This sample favours those with a hit. About 0.6% of all pairs of compound and target were hits.

Key:
Assay in all cases: log2 fold change, soluble protein after heating vs DMSO (PISA); higher = thermal stabilisation; K562 cells, 10 uM, 30 min; active = over 0.2 and 3.5 SD of the protein, either way, in both replicates (recomputed)
[1] = compound: C1=CC=C(C=C1)[C@H](COC2=CC3=C(C=C2)NC(=O)N3)NC(=O)C4=CC=CN(C4=O)CC5=CC(=C(C=C5)F)F
In short: (§1)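 K562 cells (2×10^6 cells/mL) were treated with 10 μM compound for 30 min, and aliquots were heated for 3 min over 48°C-58°C. Pooled aliquots were extracted in PBS with 0.5% NP-40 at 4°C, and the supernatant after 21,000xg for 90 min was measured by TMTpro 16plex LC-MS/MS with channel sums equalised. Reported thermal stability, relative to control samples and from duplicates, is a log2 fold change.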

[2] = compound: CC1=C(SC2=C1C(=N[C@H](C3=NN=C(N32)C)CC(=O)N)C4=CC=C(C=C4)Cl)C
In short: as §1

[3] = compound: CC1=C2C(=CC=C1)N=C(N(C2=O)C3=CC=CC=C3C)CN4C=NC5=C(N=CN=C54)N
In short: as §1

[4] = compound: Cc1sc2c(c1C)C(c1ccc(Cl)cc1)=N[C@@H](CC(=O)OC(C)(C)C)c1nnc(C)n1-2
In short: as §1

[5] = compound: c1ccc([C@@H]2C[C@H]2NC2CCNCC2)cc1
In short: as §1

Measured: log2 fold change

FAM117A (UniProt Q9C073)
UniProt Q9C073, sequence (Q9C073 whole entry, looked up): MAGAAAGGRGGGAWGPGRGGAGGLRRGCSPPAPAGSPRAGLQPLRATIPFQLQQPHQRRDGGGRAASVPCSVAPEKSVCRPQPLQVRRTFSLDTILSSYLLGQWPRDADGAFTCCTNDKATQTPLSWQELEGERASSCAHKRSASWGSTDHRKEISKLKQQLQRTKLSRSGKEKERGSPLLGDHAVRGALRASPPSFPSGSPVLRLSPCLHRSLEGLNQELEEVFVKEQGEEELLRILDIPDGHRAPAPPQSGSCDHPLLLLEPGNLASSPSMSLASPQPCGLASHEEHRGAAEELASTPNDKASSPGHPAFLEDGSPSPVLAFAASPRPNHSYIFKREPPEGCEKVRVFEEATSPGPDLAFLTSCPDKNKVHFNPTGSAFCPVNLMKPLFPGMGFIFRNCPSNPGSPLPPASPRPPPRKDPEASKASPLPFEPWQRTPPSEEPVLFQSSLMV
inactive: [1] -0.004 | [2] 0.057 | [3] 0.027 | [4] 0.01 | [5] 0.012

DHCR24 (UniProt Q15392)
UniProt Q15392, sequence (Q15392 whole entry, looked up): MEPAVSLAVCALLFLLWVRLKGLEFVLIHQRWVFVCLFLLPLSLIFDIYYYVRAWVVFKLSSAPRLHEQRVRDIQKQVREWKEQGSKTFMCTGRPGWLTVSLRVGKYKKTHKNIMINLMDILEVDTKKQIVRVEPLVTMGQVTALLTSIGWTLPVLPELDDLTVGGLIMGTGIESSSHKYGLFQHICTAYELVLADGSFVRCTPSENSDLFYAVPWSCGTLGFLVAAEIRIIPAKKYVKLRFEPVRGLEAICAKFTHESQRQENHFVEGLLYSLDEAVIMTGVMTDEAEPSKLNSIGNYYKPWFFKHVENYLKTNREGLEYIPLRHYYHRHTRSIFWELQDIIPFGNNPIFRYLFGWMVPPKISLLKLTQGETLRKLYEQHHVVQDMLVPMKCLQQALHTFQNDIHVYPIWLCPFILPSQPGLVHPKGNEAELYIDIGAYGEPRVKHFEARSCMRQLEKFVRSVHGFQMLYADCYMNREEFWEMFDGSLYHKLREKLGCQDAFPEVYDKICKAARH
inactive: [1] 0.099 | [2] -0.035 | [3] 0.14 | [4] 0.036 | [5] -0.012

EEF1G isoform 2 (UniProt P26641)
UniProt P26641, sequence (P26641 whole entry, looked up): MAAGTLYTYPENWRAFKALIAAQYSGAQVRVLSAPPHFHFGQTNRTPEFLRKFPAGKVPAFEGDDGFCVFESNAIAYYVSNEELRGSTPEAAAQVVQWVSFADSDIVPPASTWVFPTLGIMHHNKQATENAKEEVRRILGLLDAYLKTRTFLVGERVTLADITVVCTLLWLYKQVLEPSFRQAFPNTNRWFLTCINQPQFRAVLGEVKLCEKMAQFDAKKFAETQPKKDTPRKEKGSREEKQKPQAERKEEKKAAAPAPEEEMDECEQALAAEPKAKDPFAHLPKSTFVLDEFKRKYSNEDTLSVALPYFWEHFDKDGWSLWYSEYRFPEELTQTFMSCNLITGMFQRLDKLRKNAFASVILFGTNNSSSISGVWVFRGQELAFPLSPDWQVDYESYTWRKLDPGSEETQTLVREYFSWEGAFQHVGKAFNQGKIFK
inactive: [1] -0.068 | [2] 0.005 | [3] -0.049 | [4] -0.001 | [5] -0.006

ELOVL5 isoform 2 (UniProt Q9NYP7)
UniProt Q9NYP7, sequence (Q9NYP7 whole entry, looked up): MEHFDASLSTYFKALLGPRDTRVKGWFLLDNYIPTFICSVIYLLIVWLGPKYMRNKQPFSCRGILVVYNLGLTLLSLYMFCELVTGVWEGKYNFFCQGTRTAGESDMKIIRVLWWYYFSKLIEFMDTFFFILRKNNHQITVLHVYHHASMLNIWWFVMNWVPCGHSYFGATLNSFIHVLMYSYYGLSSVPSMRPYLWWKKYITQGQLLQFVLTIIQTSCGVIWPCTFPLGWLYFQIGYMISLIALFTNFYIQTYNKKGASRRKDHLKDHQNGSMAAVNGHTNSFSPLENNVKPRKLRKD
inactive: [1] -0.056 | [2] 0.021 | [3] 0.016 | [4] -0.074 | [5] 0.033

CUX1 isoform 2 (UniProt Q13948)
UniProt Q13948, sequence (Q13948 whole entry, looked up): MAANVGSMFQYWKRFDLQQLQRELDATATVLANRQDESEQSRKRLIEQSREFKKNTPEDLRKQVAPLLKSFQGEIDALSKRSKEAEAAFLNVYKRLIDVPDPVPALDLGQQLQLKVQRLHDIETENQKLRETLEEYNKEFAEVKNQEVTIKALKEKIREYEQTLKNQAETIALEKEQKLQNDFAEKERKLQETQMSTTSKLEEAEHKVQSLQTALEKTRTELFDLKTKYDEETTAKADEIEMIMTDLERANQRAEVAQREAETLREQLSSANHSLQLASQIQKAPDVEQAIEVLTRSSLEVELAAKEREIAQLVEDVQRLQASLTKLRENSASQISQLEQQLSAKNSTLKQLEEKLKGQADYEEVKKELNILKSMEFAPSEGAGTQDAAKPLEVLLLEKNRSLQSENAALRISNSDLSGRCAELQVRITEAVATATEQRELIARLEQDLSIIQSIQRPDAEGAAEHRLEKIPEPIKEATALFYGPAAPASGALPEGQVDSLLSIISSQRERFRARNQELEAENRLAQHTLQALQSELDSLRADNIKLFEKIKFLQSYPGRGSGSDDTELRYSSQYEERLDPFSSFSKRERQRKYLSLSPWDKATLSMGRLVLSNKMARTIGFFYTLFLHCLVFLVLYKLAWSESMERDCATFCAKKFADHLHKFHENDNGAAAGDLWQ
inactive: [1] -0.067 | [2] 0.013 | [3] 0 | [4] 0 | [5] 0.023

DNAH11 (UniProt Q96DT5)
inactive: [1] 0.047 | [2] -0.387 | [3] 0.089 | [4] -0.021 | [5] 0.092

EGLN1 (UniProt Q9GZT9)
UniProt Q9GZT9, sequence (Q9GZT9 whole entry, looked up): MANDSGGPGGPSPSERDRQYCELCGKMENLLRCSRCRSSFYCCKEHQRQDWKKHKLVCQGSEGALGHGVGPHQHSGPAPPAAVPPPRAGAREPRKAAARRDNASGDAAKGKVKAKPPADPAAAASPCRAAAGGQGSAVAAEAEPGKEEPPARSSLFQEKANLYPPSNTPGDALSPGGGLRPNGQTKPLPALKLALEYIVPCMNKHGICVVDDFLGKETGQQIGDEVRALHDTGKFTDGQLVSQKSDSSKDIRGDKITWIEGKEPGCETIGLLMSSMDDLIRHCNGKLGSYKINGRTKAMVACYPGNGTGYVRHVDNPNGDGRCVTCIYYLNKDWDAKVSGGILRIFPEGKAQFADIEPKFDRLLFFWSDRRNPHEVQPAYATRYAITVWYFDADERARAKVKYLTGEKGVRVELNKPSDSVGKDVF
inactive: [1] 0.055 | [2] 0.06 | [3] 0.013 | [4] 0.008 | [5] 0.019

EXOC5 (UniProt O00471)
UniProt O00471, sequence (O00471 whole entry, looked up): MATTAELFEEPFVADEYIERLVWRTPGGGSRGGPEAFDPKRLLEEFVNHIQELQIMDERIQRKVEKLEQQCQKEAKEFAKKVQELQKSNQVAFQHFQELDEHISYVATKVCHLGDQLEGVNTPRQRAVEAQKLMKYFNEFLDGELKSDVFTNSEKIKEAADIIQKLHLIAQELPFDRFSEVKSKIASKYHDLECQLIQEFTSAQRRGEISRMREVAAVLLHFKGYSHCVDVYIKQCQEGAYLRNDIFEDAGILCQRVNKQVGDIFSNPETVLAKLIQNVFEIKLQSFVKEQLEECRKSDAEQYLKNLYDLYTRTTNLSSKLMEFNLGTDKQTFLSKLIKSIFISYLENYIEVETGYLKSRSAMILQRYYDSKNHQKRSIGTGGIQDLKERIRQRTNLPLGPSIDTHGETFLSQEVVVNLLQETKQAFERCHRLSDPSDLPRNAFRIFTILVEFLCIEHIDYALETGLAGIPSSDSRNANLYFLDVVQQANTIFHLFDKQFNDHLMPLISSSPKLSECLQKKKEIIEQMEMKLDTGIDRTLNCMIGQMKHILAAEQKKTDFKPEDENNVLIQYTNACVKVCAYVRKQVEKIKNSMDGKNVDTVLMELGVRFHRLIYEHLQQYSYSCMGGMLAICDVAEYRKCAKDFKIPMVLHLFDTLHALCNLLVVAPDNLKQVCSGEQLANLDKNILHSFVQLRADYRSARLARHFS
inactive: [1] -0.069 | [2] -0.006 | [3] 0.07 | [4] 0.066 | [5] -0.018

DBN1 isoform 3 (UniProt Q16643)
UniProt Q16643, sequence (Q16643 whole entry, looked up): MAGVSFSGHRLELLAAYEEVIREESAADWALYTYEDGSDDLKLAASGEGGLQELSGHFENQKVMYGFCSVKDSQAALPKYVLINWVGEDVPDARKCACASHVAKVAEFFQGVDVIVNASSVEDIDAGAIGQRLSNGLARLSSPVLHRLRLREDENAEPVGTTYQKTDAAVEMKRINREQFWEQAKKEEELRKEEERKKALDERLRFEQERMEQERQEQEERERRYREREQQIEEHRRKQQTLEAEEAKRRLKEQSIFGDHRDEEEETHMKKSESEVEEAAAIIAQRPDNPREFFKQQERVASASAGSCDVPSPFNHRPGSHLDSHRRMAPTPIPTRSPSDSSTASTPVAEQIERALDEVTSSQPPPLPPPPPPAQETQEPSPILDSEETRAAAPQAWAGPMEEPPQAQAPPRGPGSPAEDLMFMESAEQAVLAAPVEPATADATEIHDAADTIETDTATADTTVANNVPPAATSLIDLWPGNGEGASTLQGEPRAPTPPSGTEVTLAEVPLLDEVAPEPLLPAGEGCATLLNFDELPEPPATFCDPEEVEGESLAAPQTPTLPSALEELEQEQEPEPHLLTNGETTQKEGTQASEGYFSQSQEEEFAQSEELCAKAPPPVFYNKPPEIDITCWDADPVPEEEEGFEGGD
inactive: [1] 0.049 | [2] 0.019 | [3] -0.027 | [4] 0.044 | [5] 0.004
